# Test results taken from PubChem BioAssay (NCATS).
# Results filed as inconclusive are left out. Active and inactive are the calls of the source. Unless noted, calls come from the whole dose curve; as a rule, active = well fitted curve in either direction with a large enough effect (not every such curve was filed as active); inconclusive = small, poorly fitted or top-dose-only effect, or another doubt; inactive = flat fitted curve, though single readings scatter.
# Experiments:
# [1] = target: Lysosomal acid glucosylceramidase (Homo sapiens) (UniProt P04062); experiment: Glucocerebrosidase-p2 (AID 348; in the data active = potency below about 10 µM; note: potency is the fitted concentration of half-maximal effect); conditions: purified GBA, blue fluorogenic substrate, 40 min
# Chain of Lysosomal acid glucosylceramidase (Homo sapiens) (P04062 whole entry, looked up): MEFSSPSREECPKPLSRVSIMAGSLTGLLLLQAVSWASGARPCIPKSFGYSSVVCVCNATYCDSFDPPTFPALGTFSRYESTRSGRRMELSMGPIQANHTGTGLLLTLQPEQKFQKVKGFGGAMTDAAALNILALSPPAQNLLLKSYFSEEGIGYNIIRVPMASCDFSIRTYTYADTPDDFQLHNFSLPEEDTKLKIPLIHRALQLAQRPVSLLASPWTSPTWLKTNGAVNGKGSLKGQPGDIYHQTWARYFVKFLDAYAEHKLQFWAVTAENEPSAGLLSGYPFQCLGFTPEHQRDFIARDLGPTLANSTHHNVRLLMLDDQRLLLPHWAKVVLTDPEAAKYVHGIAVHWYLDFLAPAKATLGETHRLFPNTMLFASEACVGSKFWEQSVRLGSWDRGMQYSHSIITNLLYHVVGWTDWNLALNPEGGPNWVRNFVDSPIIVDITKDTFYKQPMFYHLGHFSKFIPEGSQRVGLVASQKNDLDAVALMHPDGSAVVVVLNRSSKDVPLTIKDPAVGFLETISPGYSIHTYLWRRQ
# How it was run: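 Normal human glucocerebrosidase (0.2 nM) with blue fluorogenic substrate (80 uM final) in citrate/phosphate pH 5.9 with 10mM sodium taurocholate, 0.01% tween-20; 40 min RT, NaOH/glycine stop; fluorescence Ex 365/Em 440; AC50 from a titration from 0.6 nM upwards.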
# [2] = AP1 Signaling Pathway (AID 357); conditions: ME-180 AP-1-bla reporter, EGF-induced, beta-lactamase ratio, 5 h; at 7.69 µM (top of the series) unless noted; note: % is set by controls: 0 for no effect and ±100 for the full control effect
# How it was run: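 Modulation of EGF-driven AP-1 transcription was assessed with a beta-lactamase reporter in ME-180 cells. Compound and EC50 EGF were co-incubated 5 hours at 37 °C before 2.5-hour CCF4 loading at room temperature and dual-emission reading.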
# [3] = NFAT Signaling Pathway (AID 444); conditions: Jurkat NFAT-bla M1, carbachol, beta-lactamase ratio, 5 h; at 7.69 µM (top of the series) unless noted;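 note: carbachol stimulus at about its EC50 of 1 µM final; % is set by controls: 0 for no effect and ±100 for the full control effect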
# How it was run: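 Jurkat cells with NFAT-driven β-lactamase reporter and co-expressed M1 receptor, stimulated with carbachol (final 1 uM, ~EC50), compound titration, 5 h at 37 °C. CCF4 loaded 1 h at RT; 460/530 nm ratio gave %activity and AC50.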
# [4] = Stat Signaling Pathway (AID 446); conditions: ME-180 (cervical carcinoma) SIE beta-lactamase reporter, IL-6 stimulated, 5 h; at 7.69 µM (top of the series) unless noted;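 note: ME-180 cervical cancer cells given 40 pM IL-6 alongside compound; SIE-controlled beta-lactamase reporter measured as 460/530 nm FRET emission ratio; % is set by controls: 0 for no effect and ±100 for the full control effect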
# How it was run: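 FRET read-out (405 nm excitation, 460/530 nm emission) of a beta-lactamase reporter under a STAT-inducible element in ME-180 cervical carcinoma cells. Cells with compound receive 40 pM IL-6 for 5 h. Values are normalised to AC90 stimulation and AC90 JAK-inhibitor controls.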
# [5] = target: Glucocorticoid receptor (Homo sapiens) (UniProt P04150); experiment: GR-EFC Redistribution (AID 451; calls by dose curve; note: potency is the fitted concentration of half-maximal effect); conditions: CHO-K1 GR-EFC translocation, beta-gal luminescence, 2 h
# Chain of Glucocorticoid receptor (Homo sapiens) (P04150 whole entry, looked up, the tested form may be a part): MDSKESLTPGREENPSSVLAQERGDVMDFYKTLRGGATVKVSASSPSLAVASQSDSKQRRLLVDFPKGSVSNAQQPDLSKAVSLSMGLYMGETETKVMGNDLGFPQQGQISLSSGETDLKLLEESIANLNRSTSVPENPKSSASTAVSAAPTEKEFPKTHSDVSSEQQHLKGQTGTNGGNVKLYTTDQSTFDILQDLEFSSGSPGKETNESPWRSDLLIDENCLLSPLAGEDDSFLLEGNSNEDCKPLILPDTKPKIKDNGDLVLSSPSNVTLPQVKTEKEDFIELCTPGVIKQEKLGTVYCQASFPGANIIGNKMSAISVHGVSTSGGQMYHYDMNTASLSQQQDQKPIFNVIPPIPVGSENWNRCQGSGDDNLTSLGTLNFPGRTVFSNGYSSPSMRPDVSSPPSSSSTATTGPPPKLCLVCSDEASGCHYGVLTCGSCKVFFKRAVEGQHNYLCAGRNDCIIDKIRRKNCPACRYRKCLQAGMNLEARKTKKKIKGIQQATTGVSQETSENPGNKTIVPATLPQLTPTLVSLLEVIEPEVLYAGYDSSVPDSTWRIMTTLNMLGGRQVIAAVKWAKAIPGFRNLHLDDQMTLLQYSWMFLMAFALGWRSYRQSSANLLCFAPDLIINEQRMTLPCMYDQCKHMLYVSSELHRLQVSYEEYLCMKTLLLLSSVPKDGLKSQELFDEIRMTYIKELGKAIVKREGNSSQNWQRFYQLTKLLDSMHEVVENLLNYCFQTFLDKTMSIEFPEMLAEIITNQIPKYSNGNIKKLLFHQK
# How it was run: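 CHO-K1 cells expressing nuclear EA and GR-ED fragments of b-gal; compounds titrated up to 46 uM final, 2 h at 37 C. GR nuclear translocation read as complemented b-gal luminescence after 1 h RT detection.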
# [6] = target: Mitogen-activated protein kinase 10 (Mus musculus) (UniProt Q61831); experiment: JNK3 AlphaScreen Assay (AID 530); conditions: JNK3 lysate, c-Jun phosphorylation; series mostly up to 57.1 µM;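 note: kinase came from lysate of stimulated human HepG2 cells; signal reports phosphorylation of biotinylated GST-cJun 1-79 at Ser73 with 10 µM ATP; % is set by controls: 0 for no effect and ±100 for the full control effect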
# How it was run: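 HepG2 lysate (IL-1b/TNFa pre-activated) + biotin-GST-cJun 1-79 + anti-pSer73 cJun; cpd titration, 15 min RT; ATP 10 uM start; Tris pH 7.6, MgCl2, DTT, vanadate; beads in EDTA buffer; AlphaScreen.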
# [7] = target: 3',5'-cyclic-AMP phosphodiesterase 4B (Homo sapiens) (UniProt Q07343); experiment: qHTS Assay for Inhibitors of PDE-IV (AID 607; active = well fitted activation curve with a large enough effect in the main read-out, with a control signal flat, not every such curve was filed as active; note: % of control where 0% means no effect); conditions: HEK293 ACTOne CNG channel cells, membrane potential fluorescence; series mostly up to 22.9 µM
# Chain of 3',5'-cyclic-AMP phosphodiesterase 4B (Homo sapiens) (Q07343 whole entry, looked up): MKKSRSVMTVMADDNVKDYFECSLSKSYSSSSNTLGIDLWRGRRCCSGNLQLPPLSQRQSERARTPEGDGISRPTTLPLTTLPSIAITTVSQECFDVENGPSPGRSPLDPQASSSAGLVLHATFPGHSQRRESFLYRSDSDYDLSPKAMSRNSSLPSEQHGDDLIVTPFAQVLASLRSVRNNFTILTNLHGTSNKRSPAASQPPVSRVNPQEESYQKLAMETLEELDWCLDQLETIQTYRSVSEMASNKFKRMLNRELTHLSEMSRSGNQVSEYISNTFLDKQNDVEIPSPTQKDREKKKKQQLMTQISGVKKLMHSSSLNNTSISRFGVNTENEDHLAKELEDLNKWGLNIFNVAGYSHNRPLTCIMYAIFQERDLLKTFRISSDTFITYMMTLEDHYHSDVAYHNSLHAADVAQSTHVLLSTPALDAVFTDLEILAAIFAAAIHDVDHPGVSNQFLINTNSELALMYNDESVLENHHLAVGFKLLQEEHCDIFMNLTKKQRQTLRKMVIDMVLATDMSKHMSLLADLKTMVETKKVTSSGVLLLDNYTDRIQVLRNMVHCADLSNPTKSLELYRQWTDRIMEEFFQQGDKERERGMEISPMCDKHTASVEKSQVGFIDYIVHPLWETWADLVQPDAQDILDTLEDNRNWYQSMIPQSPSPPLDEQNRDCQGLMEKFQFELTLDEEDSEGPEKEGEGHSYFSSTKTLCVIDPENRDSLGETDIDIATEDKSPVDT
# How it was run: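 Cell-based read-out of cAMP via a modified cyclic nucleotide-gated channel and membrane potential dye (535/590 nm) in HEK293 cells expressing PDE4 endogenously. Compounds tested up to 22.9 uM final; 100 uM RO 20-1724 reference.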
# [8] = qHTS Assay for Lipid Storage Modulators (AID 1519; calls by dose curve); conditions: Drosophila S3 cells, BODIPY lipid droplet/cell ratio, laser cytometry, cells loaded with oleic acid; for activity change, negative = inhibition: at 57.5 µM (top of the series)
# How it was run: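 Cells seeded at 5,000 per well were treated with compounds over a concentration series and loaded with oleic acid (400 uM, as added). Lipid droplet fluorescence (488 nm excitation, 500-530 nm channel) was read by laser-scanning cytometry and normalized to 20 uM Triacsin C.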
# [9] = Primary qHTS for small molecule stabilizers of the endoplasmic reticulum resident proteome: Secreted ER Calcium Modulated Protein (SERCaMP) assay (AID 1508630; active = well fitted inhibition curve with a large enough effect; note: % is set by controls: 0 for no effect and ±100 for the full control effect); conditions: SH-SY5Y GLuc-SERCaMP (Gaussia luciferase released on ER calcium loss) secretion, thapsigargin, luminescence; series mostly up to 38.4 µM
# How it was run: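 The SH-SY5Y reporter protocol was run at 3 concentrations up to 38.3 uM (primary) or 11 concentrations (follow-up): 16 h compound, 100 nM thapsigargin for 4 h, then extracellular luciferase luminescence.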
# [10] = measured here: cell count channel max response
# [11] = measured here: lipid channel max response
SMILES,Potency [1],"activity change, negative = inhibition [2]","activity change, negative = inhibition [3]","activity, negative = inhibition [4]",Potency [5],Potency [6],Potency [7],"activity change, negative = inhibition [8]","max response [8, 10]","max response [8, 11]",outcome [9]
COc1ccc(NC(=O)N2CC[C@@]3(CCCN(C(=O)c4ccncc4)C3)C2)cc1,> 11.4 µM (inactive),-25.1% (inactive),16.8% (inactive),5.11% (inactive),> 46 µM (inactive),inactive,inactive,2.47% (inactive),0.213%,7.4%,inactive
O=S(=O)(c1ccccc1)N1CCC2(CCN(c3cccc(-c4ccccc4)c3)CC2)CC1,> 11.4 µM (inactive),-5.65% (inactive),-3.11% (inactive),-8.83% (inactive),> 46 µM (inactive),inactive,inactive,5.8% (inactive),17.8%,24.9%,inactive
Cc1noc(C)c1C(=O)N1CCC[C@@]2(CCN(C(=O)Nc3cccc(C#N)c3)C2)C1,> 11.4 µM (inactive),-3.34% (inactive),5.42% (inactive),-8.01% (inactive),> 46 µM (inactive),inactive,inactive,5.85% (inactive),14.6%,24.7%,inactive
COC(=O)N1CCC[C@@]2(CCN(Cc3cc(C(F)(F)F)cc(C(F)(F)F)c3)C2)C1,> 11.4 µM (inactive),-12.5% (inactive),9.2% (inactive),-8.1% (inactive),> 46 µM (inactive),inactive,inactive,-1.37% (inactive),12.3%,14.8%,inactive
CS(=O)(=O)N1CCC2(CC1)CN(Cc1ccccc1)C2,> 11.4 µM (inactive),-4.28% (inactive),-8.71% (inactive),-7.57% (inactive),> 46 µM (inactive),inactive,inactive,3.83% (inactive),6.73%,15%,inactive
CC(=O)N1CCC2(CCCN(C(=O)Nc3cccc(C#N)c3)C2)CC1,> 11.4 µM (inactive),-1.46% (inactive),-5.5% (inactive),4.81% (inactive),> 46 µM (inactive),inactive,inactive,0.477% (inactive),12.8%,15.6%,inactive
O=C(c1csnn1)N1CCC[C@@]2(CCN(Cc3cc(C(F)(F)F)cc(C(F)(F)F)c3)C2)C1,> 11.4 µM (inactive),-0.847% (inactive),2.05% (inactive),-8.74% (inactive),> 46 µM (inactive),inactive,inactive,5.01% (inactive),20.3%,22.1%,inactive
COc1ccc(C(=O)N2CCC[C@@]3(CCN(c4ccccn4)C3)C2)cc1,> 11.4 µM (inactive),-10.4% (inactive),-4.97% (inactive),-7.47% (inactive),> 46 µM (inactive),inactive,inactive,5.2% (inactive),13.5%,23.4%,inactive
CS(=O)(=O)N1CCC[C@@]2(CCN(Cc3ccc(C#N)cc3)C2)C1,> 11.4 µM (inactive),10.7% (inactive),-5.85% (inactive),-6.21% (inactive),> 46 µM (inactive),inactive,inactive,1.64% (inactive),-0.832%,-0.755%,inactive
CS(=O)(=O)N1CCC2(CCN(c3ccccn3)CC2)CC1,> 11.4 µM (inactive),-5.04% (inactive),-12.8% (inactive),-2.94% (inactive),> 46 µM (inactive),inactive,inactive,6.49% (inactive),5.01%,13.9%,inactive
COC(=O)N1CCC[C@@]2(CCN(C(=O)NC(C)C)C2)C1,> 11.4 µM (inactive),-4.17% (inactive),-22.1% (inactive),8.06% (inactive),> 46 µM (inactive),inactive,inactive,2.29% (inactive),-6.98%,-3.79%,inactive
N#Cc1ccc(CN2CC[C@@]3(CCCN(C(=O)c4cccc(F)c4)C3)C2)cc1,> 11.4 µM (inactive),-24.8% (inactive),-12.5% (inactive),-4.01% (inactive),> 46 µM (inactive),inactive,inactive,-0.514% (inactive),0.82%,2.5%,inactive
CC(C)CN1CC[C@@]2(CCCN(C(=O)c3cccc(F)c3)C2)C1,> 11.4 µM (inactive),-9.55% (inactive),-0.696% (inactive),6.14% (inactive),> 46 µM (inactive),inactive,inactive,1.5% (inactive),13.4%,19.5%,inactive
CS(=O)(=O)N1CCC2(CC1)CN(c1ccccn1)C2,> 11.4 µM (inactive),2.96% (inactive),-0.983% (inactive),5.22% (inactive),> 46 µM (inactive),inactive,inactive,2.99% (inactive),7.05%,10.2%,inactive
CC(C)NC(=O)N1CCC2(CC1)CCN(S(=O)(=O)c1ccccc1)CC2,> 11.4 µM (inactive),-11.1% (inactive),6.99% (inactive),-1.93% (inactive),> 46 µM (inactive),inactive,inactive,3.73% (inactive),-0.645%,4.57%,inactive
